Experiment [1] is described as follows: Tanguay_ZF_120hpf_TR_legacy: (Legacy) Oregon State University Tanguay Lab 120 Hour Post-fertilization zebrafish Assay for Touch Response (AID 2283667). Summed up: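 Readout is presence or absence of touch response in 120 hpf zebrafish larvae, assessed by brightfield observation after continuous static exposure at 28C. Final vehicle was 0.64% (vol/vol) DMSO.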

Read-out in experiment [2]: sulfotransferase (SULT2A), SULT2A1 (gene 6822)
As to the kind of experiment: CLD_SULT2A_6hr: CellzDirect (CLD) Gene Expression Assay for sulfotransferase (SULT2A) at 6 hours (AID 2283669).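 Also: hits raise transcript level above the DMSO vehicle baseline.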 Summed up: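 Measured 6 h after dosing, SULT2A1 mRNA in human hepatocyte lysates was quantified by S1 nuclease protection with chemiluminescent detection. Increases fitted against 0.2% DMSO vehicle baseline; phase-contrast cytotoxicity recorded yes/no.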

Experiment [3] can be described thus: CLD_ACTIN_24hr: CellzDirect (CLD) Gene Expression Assay for Baseline Control (Actin) at 24 hours (AID 2283670). In short, it runs like this:
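This 24 h qNPA (S1 nuclease protection, chemiluminescence) actin transcript readout in cultured human liver primary cells serves as baseline control. Signal is fitted upward relative to 0.2% DMSO; chemicals tested at multiple concentrations across two donor preparations.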

Read-out in experiment [4]: glucuronosyltransferase (UGT1A1), UGT1A1 (gene 54658)
In words: CLD_UGT1A1_6hr: CellzDirect (CLD) Gene Expression Assay for glucuronosyltransferase (UGT1A1) at 6 hours (AID 2283672). Summed up: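 UGT1A1 mRNA induction, read by quantitative nuclease protection assay, 6 h after dosing primary human hepatocytes (two donors, 0.2% DMSO vehicle). Gain of signal fitted relative to vehicle.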

Read-out in experiment [5]: ABC Transporter (ABCB11), ABCB11 (gene 8647)
In words: CLD_ABCB11_24hr: CellzDirect (CLD) Gene Expression Assay for ABC Transporter (ABCB11) at 24 hours (AID 2283674; active = hit-call score of the fitted dose curve at least 0.9, where 1 is the maximum; inactive = score below 0.9). Summed up: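 ABCB11 transcript was quantified by qNPA chemiluminescence in cultured human liver hepatocytes 24 hours after dosing. Fresh dosing solutions were applied on consecutive days, against a 0.2% DMSO vehicle. Cytotoxicity was noted by phase-contrast morphology.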

The nature of experiment [6]: CCTE_Simmons_CellTiterGLO_HEK293T: Viability Assessment in CCTE's Assays for Thyroperoxidase (TPO) Inhibition, Simmons Lab (AID 2283665).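 As to AC50: cells exposed to compound for 24 h before readout; actives reduce ATP signal below DMSO vehicle meaning cytotoxicity.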 In short, it runs like this:
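Luminescent ATP readout (CellTiter-Glo, 20 min at room temperature) after 24 hr exposure of HEK293T cells to 5 nM–87.5 uM final compound; signal loss relative to DMSO vehicle indicated cytotoxicity; dichlone titrated as positive control.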
For orientation: ATP-based viability assays read luminescence as a measure of living cells.

Read-out in experiment [7]: alkyl and aryl transferase (GSTA2), GSTA2 (gene 2939)
In words: CLD_GSTA2_6hr: CellzDirect (CLD) Gene Expression Assay for alkyl and aryl transferase (GSTA2) at 6 hours (AID 2283666). Summed up: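 GSTA2 transcript induction at 6 h, quantified by nuclease protection (qNPA) with chemiluminescent detection, in human liver primary hepatocytes exposed to several compound concentrations with 0.2% DMSO as baseline; phase-contrast morphology annotated apparent cytotoxicity.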

Read-out in experiment [8]: xenobiotic metabolism (CYP1A1), CYP1A1 (gene 1543)
In words: CLD_CYP1A1_24hr: CellzDirect (CLD) Gene Expression Assay for xenobiotic metabolism (CYP1A1) at 24 hours (AID 2283673).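 Also: CYP1A1 mRNA level by quantitative nuclease protection with chemiluminescence.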 In short, it runs like this:
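Transcript levels were read at 24 h by qNPA chemiluminescence in human liver primary cells. Cells got daily fresh dosing at multiple concentrations (vehicle 0.2% DMSO). Induction fitted upward against DMSO; phase-contrast cytotoxicity annotated.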

Read-out in experiment [9]: ABC Transporter (ABCB11), ABCB11 (gene 8647)
In words: CLD_ABCB11_6hr: CellzDirect (CLD) Gene Expression Assay for ABC Transporter (ABCB11) at 6 hours (AID 2283675).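 Also: hits raise ABCB11 mRNA level so AC50 marks induction.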 Summed up:
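Read-out was ABCB11 mRNA gain of signal by quantitative nuclease protection assay, relative to 0.2% DMSO vehicle, 6 h post-dose. Cells were primary human hepatocytes from two donors, treated across multiple concentrations; phase-contrast cytotoxicity noted yes/no.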

Read-out in experiment [10]: Cytochrome P450 (CYP24A1_1), CYP24A1 (gene 1591)
In words: LTEA_HepaRG_CYP24A1_1: Life Technologies and Expression Analysis (LTEA) Assay for Cytochrome P450 (CYP24A1_1) using HepaRG (AID 2283671; active = hit-call score of the fitted dose curve at least 0.9, where 1 is the maximum; inactive = score below 0.9). To be noted: mRNA level, 48 h; actives raise or lower the signal. Summed up:
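Cultures of human HepaRG were treated in duplicate for 48 h (0.5% DMSO vehicle, highest dose 100 uM). CYP24A1 mRNA by qRT-PCR, normalized to ACTB, GAPDH, POLR2A.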

“And” between values parts separate entries of the source, which are not always exact repeats. Identical values can stand only once. Results filed as inconclusive are left out. Some compounds were tested as several samples or in several runs, with calls that do not always agree. The source made the active and inactive calls. The calls were made as follows, unless noted: active = hit-call score of the fitted dose curve at least 0.9, where 1 is the maximum; inconclusive = response in the unintended direction; inactive = score below 0.9.

As usually defined, the AC50 is the concentration at which the activity in the assay is half-maximal.

On to `CN(C)NC(=O)CCC(=O)O`, for which the result in experiment [1], in experiment [2], in [3], in [4] and in experiment [5] was inactive.

Consider `C=C(C)[C@H]1Cc2c(ccc3c2O[C@@H]2COc4cc(OC)c(OC)cc4[C@@H]2C3=O)O1`, for which the compound was called inactive in [6], in experiment [7], in experiment [1], in experiment [2], in experiment [4] and in [5].

Turning to `Nc1nc(N)nc(NC2CC2)n1`, the result in [1], in experiment [2], in [3], in experiment [4], in experiment [8] and in experiment [9] was inactive.

Take `Cc1ccn2nc(S(=O)(=O)Nc3c(F)cccc3F)nc2n1`: the compound was classed as inactive in experiment [1], in experiment [2], in [3] and in experiment [4].

Regarding `CCOC(=O)CC(SP(=O)(OC)OC)C(=O)OCC` (stereo not drawn), the compound was classed as inactive in [6], in experiment [1], in experiment [10], in experiment [4] and in experiment [5].

For `COP(=O)(OC)OC(Br)C(Cl)(Cl)Br` (stereo not drawn), the result in experiment [1], in [2], in experiment [3], in [4] and in experiment [8] was inactive.

Take `O=c1ccc(=O)[nH][nH]1`: the result in experiment [6], in experiment [1], in experiment [3] and in [4] was inactive.

Regarding `CCC(=NOC/C=C/Cl)C1=C(O)CC(C2CCOCC2)CC1=O` (stereo not drawn), the outcome in [6], in experiment [2], in [3], in experiment [4] and in experiment [5] was inactive.

For the compound `N#CSCSC#N`, in experiment [6], the AC50 is 9.47 µM (active). The compound was classed as inactive in experiment [2], in experiment [3], in experiment [4], in experiment [8] and in [5].

For the compound `CCc1cccc(C)c1N(C(=O)CCl)C(C)COC` (stereo not drawn), the compound was called inactive in experiment [1], in [2], in experiment [3] and in experiment [4].

Consider `CCOP(=S)(OCC)Oc1cc(C)nc(C(C)C)n1`, for which the AC50 in [6] is 83.2 µM (active). The result in [1], in [2] and in experiment [4] was inactive.

For `CNc1cnn(-c2cccc(C(F)(F)F)c2)c(=O)c1Cl`, the compound was called inactive in [7], in [1], in [2] and in experiment [4].

For `CC1(C(=O)Nc2ccc(O)c(Cl)c2Cl)CCCCC1`, in [6], the AC50 was 82.2 µM (active). Besides, the call in [1], in [3], in experiment [10], in experiment [4] and in experiment [5] was inactive.

Regarding `COP(=O)(OC)C(O)C(Cl)(Cl)Cl` (stereo not drawn), the compound was called inactive in experiment [7], in experiment [1], in experiment [3], in experiment [4] and in experiment [5].

Consider `CCCSP(=O)(OCC)SCCC`, for which the compound was called inactive in experiment [6], in [2], in [4] and in [5].

As to `CCCSP(=O)(OCC)Oc1ccc(Br)cc1Cl` (stereo not drawn), the AC50 in experiment [6] is 41.5 µM (active). Further, the result in experiment [1], in experiment [2] and in [4] was inactive.

Turning to `CCOP(=S)(OCC)Oc1ccc2c(C)c(Cl)c(=O)oc2c1`, the result in experiment [6], in experiment [1], in experiment [2], in [3], in experiment [10] and in [4] was inactive. Further, in experiment [5], the outcome was inactive.

With `CCOP(=S)(OCC)OC(Cl)C(Cl)(Cl)Cl` (stereo not drawn), the AC50 in [6] is 64.7 µM (active); in experiment [8], 4.46 µM (active). Moreover, the compound was called inactive in experiment [2], in experiment [4] and in [5].

`COP(=O)(NC(C)=O)SC` (stereo not drawn): the call in experiment [6], in experiment [1], in experiment [2], in experiment [3] and in experiment [4] was inactive.

For `Nc1c(Cl)cc([N+](=O)[O-])cc1Cl`, the AC50 in experiment [1] was 38.8 µM (active).

As for `CCOP(=O)(SC(C)CC)N1CCSC1=O` (stereo not drawn), the outcome in experiment [6], in experiment [1], in [4] and in experiment [5] was inactive.

Regarding `CCOP(=S)(Oc1cnc(C(C)(C)C)nc1)OC(C)C` (stereo not drawn), the results for the AC50 in [6] and in [2] were 31.4 µM (active) and 10.8 µM (active), respectively. Moreover, the result in [7], in experiment [1], in experiment [10], in experiment [4] and in [5] was inactive.

On to `CN(C)[C@@H]1C(=O)C(C(N)=O)=C(O)[C@@]2(O)C(=O)C3=C(O)c4c(O)cccc4[C@@](C)(O)[C@H]3[C@H](O)[C@@H]12`, for which the AC50 in experiment [6] was 5.47 µM (active) and 53.8 µM (active). Besides, the compound was classed as inactive in experiment [6], in experiment [1], in [3], in experiment [4] and in [5].

For `FC(F)C(F)(F)OCC(Cn1cncn1)c1ccc(Cl)cc1Cl` (stereo not drawn), in experiment [1], the AC50 was 34.8 µM (active). The outcome in experiment [2], in experiment [3] and in experiment [4] was inactive.

For the compound `CCCOCC(=Nc1ccc(Cl)cc1C(F)(F)F)n1ccnc1`, the AC50 in experiment [6] was 21.3 µM (active). For the same compound, the result in [1], in [2] and in [4] was inactive.

On to `CSC1=N[C@@](C)(c2ccccc2)C(=O)N1Nc1ccccc1`, for which the compound was classed as inactive in experiment [6], in experiment [1], in experiment [2], in [3] and in experiment [4].

On to `CNC(=O)Oc1cccc2c1OC(C)(C)O2`, for which the compound was classed as inactive in experiment [1], in [2], in [3], in [10] and in [4].

`O=[N+]([O-])c1cc(C(F)(F)F)c(Cl)c([N+](=O)[O-])c1Nc1ncc(C(F)(F)F)cc1Cl`: the outcome in experiment [1] and in experiment [2] was inactive.

Turning to `Cc1nn(-c2cc(NS(C)(=O)=O)c(Cl)cc2Cl)c(=O)n1C(F)F`, the compound was classed as inactive in [1], in experiment [2], in experiment [3], in experiment [4], in experiment [8] and in experiment [5].

As for `COc1cccc(C(=O)NN(C(=O)c2cc(C)cc(C)c2)C(C)(C)C)c1C`, the compound was classed as inactive in experiment [1], in experiment [2], in experiment [3], in [4] and in [5].

In the case of `CON=C(C(=O)OC)c1ccccc1CON=C(C)c1cccc(C(F)(F)F)c1`, the result in experiment [1], in [2], in experiment [3], in [4] and in experiment [5] was inactive.

Regarding `CCC(=O)Nc1ccc(Cl)c(Cl)c1`, the outcome in [6], in experiment [1] and in experiment [4] was inactive.

Turning to `COP(=O)(OC)SCn1c(=O)oc2cc(Cl)cnc21`, the compound was classed as inactive in experiment [6], in experiment [1], in experiment [2] and in experiment [8].

On to `S=C1NCCN1`, for which the compound was called inactive in [6], in experiment [1], in [3] and in experiment [5].

Regarding `CCOP(=S)(OCC)Oc1ccc([N+](=O)[O-])cc1`, the outcome in experiment [6], in experiment [2] and in experiment [4] was inactive. Further, the AC50 in experiment [8] was 5.99 µM (active).

The values above are taken from PubChem BioAssay (EPA / NIEHS).
